Tau fibril FP = tau fibrillization inhibition (FP); K18 P301L tau heparin fibrillization, Alexa594 FP, 6 h; Potency, µM (titrated, usually from 57.7 µM), usual class: inhibitors; 280,000 tested, 0.39% active; AID 1468; note: nearly all actives have a fitted effect of over 55% in size
Target sequence (P10636 561-689 P618L limits assumed): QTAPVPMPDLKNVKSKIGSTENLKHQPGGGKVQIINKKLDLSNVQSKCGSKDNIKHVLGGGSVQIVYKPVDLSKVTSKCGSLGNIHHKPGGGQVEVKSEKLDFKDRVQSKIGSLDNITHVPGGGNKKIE
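Human tau K18 […] P301L fragment, 15 uM unlabeled plus 0.24 uM Alexa 594-labeled tau (final), with compound and 20 uM heparin in 100 mM sodium acetate pH 7; 6 hr at 37 C, then Alexa 594 FP read.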
PNC assembly inh = inhibitors of perinucleolar compartment assembly; activity change (PNC), negative = inhibition, % at 10 µM; PC3M PTB-GFP, PNC prevalence imaging, 16 h; hits give low values; AID 2417; 140,000 tested, 3.1% active;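 active = readout at or below -70, meaning at least 70% loss of cells showing the perinucleolar compartment, a nuclear body marking cancer cells; inconclusive = readout between -30 and a set limit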
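PC3M cells stably expressing PTB-GFP, 750–1000 cells/well, treated 16 h at 37 °C with compound (23 nl of library stock), in duplicate. After paraformaldehyde fixation and Hoechst stain, imaged at 20x; PNC prevalence scored by image analysis.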
Tau ThT inhib = blocks human tau fibril formation measured by thioflavin T | P10636 | recombinant tau K18 P301L, heparin-induced fibrillization, ThT fluorescence | Potency, µM (top dose mostly 57.4 µM), actives largely listed as inhibitors | 270,000 tested, 2.1% active | AID 1460; note: nearly all actives have a fitted effect of over 55% in size
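Aggregation was driven by heparin (20 uM final) acting on recombinant tau […] bearing P301L in 100 mM sodium acetate pH 7; fibrils were detected with Thioflavin T.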
KDM4E inh = JMJD2E (human) inhibition | 230,000 tested, 1.6% active | B2RXH2 | Potency, µM (series often up to 57.1 µM), actives largely listed as inhibitors | JMJD2E catalytic domain, FDH-coupled NADH fluorescence (FDH is formaldehyde dehydrogenase) | AID 2147; active = well fitted inhibition curve with a large enough effect, not every such curve was filed as active; inconclusive = small, poorly fitted or top-dose-only effect, or another doubt; inactive = no such curve, though single readings can be large or run the other way; note: nearly all actives have a fitted effect of over 50% in size
Target sequence (B2RXH2 1-337 limits assumed): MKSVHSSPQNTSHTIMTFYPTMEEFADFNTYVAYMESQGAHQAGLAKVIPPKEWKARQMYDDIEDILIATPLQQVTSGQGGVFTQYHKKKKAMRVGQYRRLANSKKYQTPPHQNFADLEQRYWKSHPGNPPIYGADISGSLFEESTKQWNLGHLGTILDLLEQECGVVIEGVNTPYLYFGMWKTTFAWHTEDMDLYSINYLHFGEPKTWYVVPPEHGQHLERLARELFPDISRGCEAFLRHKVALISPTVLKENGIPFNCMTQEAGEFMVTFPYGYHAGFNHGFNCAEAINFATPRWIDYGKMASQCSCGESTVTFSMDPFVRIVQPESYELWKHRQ
Tau fluor cs = counter-screen for tau fibril formation inhibitors; tau K18 P301L (four-repeat tau fragment) Alexa594 fluorescence, heparin fibrillization; Potency, µM (doses to about 57.7 µM); 280,000 tested, 0.93% active; note: nearly all actives have a fitted effect of over 55% in size
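Human K18 P301L tau (15 uM unlabeled plus 0.24 uM Alexa 594-labeled, final) in 100 mM sodium acetate pH 7 was mixed with compound and 20 uM heparin and incubated 6 hr at 37 C.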
NPSR antag = neuropeptide S receptor (human) antagonism, cAMP; 220,000 tested, 1% active; Potency, µM (titrated, usually from 38.3 µM), actives largely listed as inhibitors; Q6W5P4; CHO-NPSR cells, cAMP TR-FRET, antagonist mode; note: nearly all actives have a fitted effect of over 50% in size
Numbers stand for hits; n = inactive; u = inconclusive; x = not tested or not shown; [ ] = another dose, or the depositor's remark. Most compounds without a hit are left out; they make up all but 5.1% or so of the library. Unless noted, calls come from the whole dose curve; as a rule, active = well fitted curve in the direction sought with a large enough effect; inconclusive = small, poorly fitted or top-dose-only effect, or another doubt; inactive = no such curve, though single readings can be large; an effect the other way counts as inactive or inconclusive.

SMILES	Tau fibril FP	PNC assembly inh	Tau ThT inhib	KDM4E inh	Tau fluor cs	NPSR antag
O=C1ON=C(c2ccccc2)/C1=C/c1ccc(-c2ccccc2[N+](=O)[O-])o1	n	n	u	u	n	7.9µM
COc1ccc(N2CC(NC(=O)c3cc4ccccc4o3)CC2=O)cc1 (stereo not given)	n	x	n	x	n	x
COc1ccc(OC2C(O)COC2/C=C/C#Cc2ccccc2)cc1 (stereo not given)	n[11.6 µM]	x	u	x	n[11.6 µM]	x
Oc1ccc(/C(Cc2ccc3ccccc3n2)=N\Nc2ccccc2)c(O)c1	n	x	11.2µM	n	11.2µM[quencher]	n
CSc1ccc(C2C(C#N)=C(N)N(c3ccccc3)C3=C2C(=O)CCC3)cc1 (stereo not given)	n	n	u	u	n	n
COc1cc(/C=N/N=C2/C(=O)Nc3ccccc32)ccc1O	n	n	11µM	n	u	n
CCOC(=O)C1=C(C)N=C2c3ccccc3C(=O)C2C1c1ccc(C)cc1 (stereo not given)	n	n	u	32µM	n	u
CCOc1cccc(/C=N/NC(=O)CC2C(=O)NN=C2C)c1O (stereo not given)	n	x	n	n	n	n
CC(=O)c1ccc(NC(=O)Nc2cccc(Cl)c2)cc1	20µM	u	u	n	14.1µM[quencher]	n
Cc1ccc(S(=O)(=O)CCSc2nc(C)cc(C(F)(F)F)c2C#N)cc1	n	-118.9	n	n	n	n
COc1ccc(-c2nc(SCC(=O)Nc3ccc4c(c3)OCO4)c(-c3ccc(F)cc3)[nH]2)cc1OC	n	x	n	x	u	x
Cc1ccc(C)n1NC(=O)c1cccs1	n	-116.6	n	n	n	n
COc1ccc(N(Cc2cccs2)C(=O)c2ccccc2C)cc1	n	x	n	x	n	x
COc1ccc2c(c1)OCc1c-2oc2cc(OC)ccc12	u	x	8.9µM	n	u	x
COc1cccc(NC(=O)Cn2c(=O)n(Cc3ccc4c(c3)OCO4)c(=O)c3oc4ccccc4c32)c1	28µM	x	u	x	u	x
CC1N(C)c2cc(NC(=O)c3ccco3)ccc2C1(C)C (stereo not given)	u	n	u	n	28.2µM[fluorescent]	n
COc1ccc(CC(=O)NCC(c2cccs2)S(=O)(=O)c2ccc(C)cc2)cc1 (stereo not given)	n	x	n	x	n	x
CCc1ccc2[nH]c(=O)c(CN(CCN3CCOCC3)C(=O)Nc3ccccc3F)cc2c1	n	-86.0	n	n	n	n
Cc1cc(C)n2c(-c3ccccc3Cl)nnc2n1	n	-109.0	n	u	n	n
O=C(NN1C(=O)C2C3C=CC(C3)[C@H]2C1=O)c1cccnc1 (stereo not given in full)	n	-98	n	n	n	n
Cc1ccc(C2Nc3ccc4ccccc4c3C3=C2C(=O)CC(C)(C)C3)o1 (stereo not given)	n	u	u	u	u	u
Cc1cc(=O)oc2cc(OCC(=O)Nc3c(C(C)C)cccc3C(C)C)ccc12	n	x	n	x	n	x
COc1cc(C2Nc3ccc4ncccc4c3C3=C2C(=O)CCC3)cc(OC)c1O (stereo not given)	n	n	u	n	n	n
CC(=O)N1CCN(c2ccc(NC(=O)c3ccc(C(C)(C)C)cc3)cc2)CC1	n	u	3.55µM	n	u	n
CN(C)S(=O)(=O)c1cc(NC(=O)COC(=O)CCSc2ccc(Cl)cc2)ccc1Cl	u	-88	n	n	u	n
SMILES	Tau fibril FP	PNC assembly inh	Tau ThT inhib	KDM4E inh	Tau fluor cs	NPSR antag
O=C1C(Cl)=C(Nc2ccc(O)cc2)C(=O)c2ccccc21	3.5µM	x	2µM	n	2µM[quencher]	u
COc1ccc(-c2cc(C3CCN(c4cc(Cl)nc(N)n4)CC3)[nH]n2)cc1	n	n	n	n	n	n
COc1ccc(-c2cnc(C)o2)cc1S(=O)(=O)Nc1ccc(C)c(F)c1	n	x	n	x	u	x
S=C(c1ccc(-c2ccc(Br)cc2)o1)N1CCOCC1	n	x	x	n	n	n
Cc1ccc(Cl)cc1NC(=O)N1CCC(CN2CCCCCC2)CC1	n	x	u	x	n	x
O=C(N/N=C/c1ccccn1)c1cccc(S(=O)(=O)N2CCCC2)c1	n	x	n	u	n	n
Cc1c(CN(C)C(=O)c2cc(-c3ccccc3)nc3ccc(Br)cc23)cnn1C	n	x	n	x	n	x
O=C(Nc1ccc2c(c1)OCCO2)Nc1ccc2c(c1)OCO2	u	x	u	n	u	n
CCc1ccc(/C=N/NC(=O)c2cc(-c3ccncc3)nc3ccccc23)s1	u	-110	u	n	u	n
O=C(/C=N/O)Nc1cccnc1	n	-100.0	n	n	n	n
O=C(Nc1ccc(Br)cc1F)N1CCC(CN2CCCC2)CC1	n	x	n	x	n	x
COc1cccc(-n2c(-c3ccco3)nc3c(cnn3-c3ccc(C)cc3)c2=O)c1	n	x	n	x	n	x
Cn1c(C(=O)OCC(=O)NCc2cccs2)cc2sccc21	n	n	n	n	n	n
O=C1/C(=C\c2cccs2)Sc2ccc3ccccc3c21	n	n	1µM	n	n	n
CCN(CC)C(=O)c1cccc2c1C(=O)c1ccccc1-2	n	u	n	n	n	n
COc1ccc(NC(=O)c2cc(-c3ccccc3)nc3c2c(C)nn3-c2ccccc2)c(OC)c1	n	-89	n	n	n	n
CCn1c(SCC(=O)NNC(=O)c2ccc(C)cc2)nnc1-c1ccco1	n	x	n	n	n	n
NS(=O)(=O)c1ccc(NC(=O)Nc2ccccc2)cc1	n	x	n	n	n	n
Cc1ccc(S(=O)(=O)CCC(=O)OCc2ccc(Cl)c(Cl)c2)cc1	n	-112	n	n	n	n
O=C(CSc1nc2ccccc2[nH]1)N=Nc1c(O)[nH]c2ccccc12	n	n	14µM	n	u	n
C=CCNc1nc(-c2ccc(Cl)cc2)cs1	n	n	u	n	u	n
COc1cc(SC#N)ccc1N=Cc1c(C)[nH]n(-c2cccc3ccccc23)c1=O	u	u	7.9µM	n	n	n
CCCCCOc1ccc(Cn2c(=O)oc3ccc(C)cc32)cc1OC	n	x	n	x	n	x
O=C(O)C(c1ccccc1)N1C(=O)/C(=C/c2cccs2)SC1=S (stereo not given)	n	x	u	n	n	n
O=S(=O)(Nc1cc(F)ccc1F)c1ccc2[nH]c3c(c2c1)CCCCC3	u	x	n	x	13µM[quencher]	x
SMILES	Tau fibril FP	PNC assembly inh	Tau ThT inhib	KDM4E inh	Tau fluor cs	NPSR antag
Nc1ccc(C(=O)C(=O)c2ccc(N)cc2)cc1	n	x	n	n	n	n
COc1cc(CCC(=O)OCC(=O)Nc2ccccc2C(C)C)cc(OC)c1OC	n	-110.8	n	n	n	n
COc1ccc(NC(=O)CSc2ncc(-c3ccc(Cl)cc3)[nH]2)cc1OC	n	x	u	x	u	x
O=C(O)CCCN1C(=O)/C(=C/c2ccc(-c3nc4ccccc4s3)o2)SC1=S	n	n	1.6µM	n	n	u
Cc1csc(NC(=O)C(CC(C)C)NS(=O)(=O)c2ccc3c(c2)oc(=O)n3C)n1 (stereo not given)	n	-81.7	n	n	n	n
O=C(NC1CCCC1)C(c1cccnc1)N(C(=O)c1csnn1)C1CCCC1 (stereo not given)	n	n	n	n	n	n
CCOC(=O)N1CCc2c(sc(NC(=O)c3ccc(Cl)s3)c2C(N)=O)C1	n	n	u	u	n	2.51µM
CC1(C)OC(C)(C)/C(=C/Nc2ccc(O)cc2)C1=O	u	n	14µM	u	u	n

Bioassay records as filed in PubChem BioAssay.
